Cruzain noTriton = cruzain (T. cruzi) inhibition without detergent; actives 2.3% (n = 200,000); Potency, µM, hits mostly inhibitors; P25779; purified cruzain, Z-FR-AMC fluorescence, no detergent; further: nearly all actives have a fitted effect of over 40% in size
Target sequence (P25779 123-467 limits assumed): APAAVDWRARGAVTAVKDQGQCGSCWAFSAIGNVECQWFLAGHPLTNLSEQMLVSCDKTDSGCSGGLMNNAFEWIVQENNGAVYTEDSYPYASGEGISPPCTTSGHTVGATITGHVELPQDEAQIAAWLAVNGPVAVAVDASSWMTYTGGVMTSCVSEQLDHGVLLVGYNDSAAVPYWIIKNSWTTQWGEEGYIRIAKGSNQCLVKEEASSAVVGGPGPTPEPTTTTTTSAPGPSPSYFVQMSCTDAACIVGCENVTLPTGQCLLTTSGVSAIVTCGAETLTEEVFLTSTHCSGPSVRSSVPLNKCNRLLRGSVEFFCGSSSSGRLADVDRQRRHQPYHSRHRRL
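Detergent-free condition (0.00005% Triton X-100) in acetate buffer pH 5.5 with DTT. 1.5 nM enzyme and compound were pre-mixed 15 min, then 2 uM Z-FR-AMC substrate added; reaction progress from fluorescence change between first and third reads (60 s).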
Cruzain inh Det = blocks cruzain activity in presence of Triton detergent; P25779; purified cruzain, Z-FR-AMC fluorescence, 0.01% Triton; Potency, µM, usual class: inhibitors; actives 0.43% (n = 200,000); further: nearly all actives have a fitted effect of over 40% in size
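Cysteine protease activity tested under reducing, mildly acidic conditions (100 mM sodium acetate pH 5.5, 5 mM DTT) plus 0.01% Triton X-100. Cruzain 1.5 nM; substrate Z-FR-AMC 2 uM; 15 min compound preincubation at room temperature.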
A number is an active result; 0 = inactive; ? = inconclusive. Only some compounds are listed: those with a hit (about 2.5% of all), similar ones and a draw of the others. The call rests on the fitted dose curve; in most records, active means well fitted curve in the direction sought with a large enough effect; inconclusive means small, poorly fitted or top-dose-only effect, or another doubt; inactive means no such curve, though single readings can be large; an effect the other way counts as inactive or inconclusive.

SMILES	Cruzain noTriton	Cruzain inh Det
Cc1ccc(Nc2sc(C(=O)c3ccccc3)c(N)c2C(N)=O)cc1	0	0
Cc1nc2ccccn2c1C(=O)NNS(=O)(=O)c1ccc(C(C)(C)C)cc1	0	0
COc1cccc(Cn2cnc3c(NS(=O)(=O)c4cc(Cl)ccc4Cl)c(C)c(C)cc32)c1	?	0
Cc1ccc(C)c(SCC(=O)Nc2cccc(S(=O)(=O)NC3=NCCCCC3)c2)c1	0	0
CC(C)c1ccc(/C=C/C(=O)Nc2nc3ccc([N+](=O)[O-])cc3s2)cc1	3.98µM	0
O=C(Cn1nnc2c(sc3nc4c(c(-c5ccccc5)c32)CCC4)c1=O)c1ccccc1	25µM	0
CCCCC/C=C\C/C=C\C/C=C\CCCCCCC(=O)NCCCC(=O)O	0	0
COc1ccc(C(=O)Nc2ccccc2)cc1[N+](=O)[O-]	0	0
COc1cc(/C=N/NC(N)=O)cc(Br)c1OCc1ccc(C)cc1	?	0
CCOC(=O)c1cnn(-c2nc(C)nc3sc4c(c23)CCC4)c1N	?	0
O=C(CNc1ccccc1)N/N=C/c1cn(-c2ccccc2)nc1-c1ccccc1	25µM	0
O=C(Nc1nnc(C2CC2)s1)c1cc(S(=O)(=O)N2CCN(c3ccccc3)CC2)ccc1Cl	?	0
CC(C)C(NS(=O)(=O)c1c(Cl)cccc1Cl)C(=O)OCC(=O)c1c[nH]c2ccccc12 (centres undefined)	32µM	0
CCOC(=O)c1ccc(NC(=O)CSc2nnc3c4ccccc4n(CC)c3n2)cc1	0	0
O=C(CN(c1cccc(C(F)(F)F)c1)S(=O)(=O)c1ccc(Cl)c([N+](=O)[O-])c1)NCc1ccccc1	0	0
N#CCCN/N=C(/Cc1nc2ccccc2[nH]1)c1ccc(Cl)cc1	25.1µM	0
O=C(O)CCC(=O)NNc1ccccc1[N+](=O)[O-]	0	0
CCOC(=O)CC(=O)CSc1nc(C)cc(C)c1C#N	0	0
Cc1cc(NCCCO)n2c(nc3ccccc32)c1C#N	32µM	0
O=C1OCCN1C(=O)[C@H]1[C@H](c2ccc([N+](=O)[O-])cc2)C(c2ccc(F)cc2)=NN1c1ccccc1	?	0
Cc1ccc(-c2c(C)n([O-])c3c([n+]2=O)CCCC3)o1	0	0
O=[N+]([O-])c1ccc(CCNc2cccc3ccccc23)c([N+](=O)[O-])c1	25µM	0
Cc1cc(C(=O)CSc2nn3c(=O)c(C(C)(C)C)nnc3s2)c(C)n1-c1ccc(F)cc1	12.6µM	0
Cc1ccc(C(=O)OC[C@H]2O[C@H](Cl)C[C@@H]2OC(=O)c2ccc(C)cc2)cc1	0	0
O=C(CSc1ccc(Cl)cc1)Nc1nnc(-c2cccc([N+](=O)[O-])c2)s1	?	0
SMILES	Cruzain noTriton	Cruzain inh Det
Oc1ccc(Br)cc1-c1cc(-c2ccccc2F)[nH]n1	20µM	0
O=C(O)c1cc(Cl)cc(Cc2cc(Cl)cc(C(=O)O)c2O)c1O	0	0
COc1ccc(OC)c(NC(=O)C2Cc3ccccc3CN2S(=O)(=O)c2ccc(F)cc2)c1 (centres undefined)	?	0
COc1ccc(CCNc2nc(-c3sc(N)nc3C)cs2)cc1OC	10µM	14µM
COc1ccc2nc(-c3cccc(N)c3)[nH]c2c1	0	0
CC1CCCc2sc3nc(SCC(=O)c4ccc(Br)cc4)nc(N)c3c21 (centres undefined)	10µM	0
COc1ccc(CNc2cc(-c3ccccc3C)ncn2)c(OC)c1	0	0
CCC(=O)N1CCc2cc(S(=O)(=O)NC(CC(C)C)C(=O)NCCc3ccccc3)ccc21 (centres undefined)	0	0
CCOC(=O)c1cccc(NC(=O)CCCn2c(C)c3cnn(-c4ccccc4)c(=O)c3c2C)c1	?	0
N#C/C(=C\NC(=S)c1ccncc1)c1nc2ccccc2s1	0	0
COC(=O)[C@H]1O[C@@H](c2cc(OC)c(C)c(OC)c2OCc2ccccc2)[C@H](C)[C@H]2O[C@@]12C	0	0
COc1ccccc1CNC(=O)CCCn1c(=O)c2ccccc2n(Cc2ccc(F)cc2)c1=O	0	0
COc1ccc(C(=O)Nc2ccc(C(=O)OCC(=O)c3cccc4ccccc34)cc2)cc1	1.6µM	0
COc1ccc(C)cc1Nc1nc(-c2c[nH]c3ccccc23)cs1	16µM	0
COc1ccccc1NC(=O)CSc1ncc2c(n1)-c1ccccc1N(Cc1ccccc1C)S2(=O)=O	7.9µM	0
COc1cc(OC)c2c(-c3cccc(/C=C/c4ccc(F)cc4)c3)cc(=O)oc2c1	10µM	0
O=C(Nc1ccccc1)c1cccc2c(=O)c3c([nH]c12)CCCC3	?	0
CCOC(=O)N1CCc2c(sc3c2c(=O)n(-c2ccc(Cl)cc2)c(=O)n3CC(=O)Nc2ccccc2)C1	0	0
CCOC(=O)c1c(NC(=O)c2ccc(C)cc2)sc2c1CCCCC2	0	0
Cc1ccc(C)c(NC(=O)Nc2cc3c(cc2N2CCCCC2)n(C)c(=O)n3C)c1	0	0
CCOC(=O)c1cc(C)n(CCc2ccccc2)c1C	0	0
Cc1cccc2sc(NC(=O)c3cccc(S(=O)(=O)N4CCc5ccccc54)c3)nc12	10µM	0
Cc1ccccc1N1CCN(C2=NC(=O)/C(=C\c3cccs3)S2)CC1	?	0
COc1ccc(-c2noc(CNC(=O)c3ccc(OC)cc3OC)n2)cc1	0	0
CCOC(=O)c1ccc(NC(=O)CSc2ncc(S(=O)(=O)c3ccc(C)c(Cl)c3)c(=O)[nH]2)cc1	?	28µM
SMILES	Cruzain noTriton	Cruzain inh Det
Cc1cccc(C(=O)N2CCc3cc(-c4nc(NC(=O)Cn5nnc6ccccc6c5=O)sc4C)ccc32)c1	10µM	0
COC(=O)Cn1c(=NC(=O)c2ccc(S(=O)(=O)N3CCc4ccccc4C3)cc2)sc2cc(OC)ccc21	6.3µM	0
Cc1ccc(-c2nc3ccccc3[nH]2)cc1NC(=O)c1ccc2c(c1)OCO2	?	0
Cc1ccc(NC(=O)COC(=O)C(CC(C)C)N2C(=O)C3CC=CCC3C2=O)c(C)c1 (centres undefined)	0	25µM
O=C(Nc1ccc(-c2nc3ccccc3o2)c(O)c1)c1ccccc1	0	0
Cc1cccc2cc(COC(=O)C3CCCCC3)c(=O)[nH]c12	0	0
[O-]/[N+](=N\O)c1ccccc1	0	0
O=C(Nc1cc(Cl)cc(Cl)c1)c1ccc(F)c(S(=O)(=O)N2CCCCCC2)c1	0	0
CCOC(=O)C1=C(CSc2nc(-c3ccccc3)ccc2C#N)OC(N)=C(C#N)C1c1ccc(OC)cc1 (centres undefined)	15.8µM	0
COc1cc(/C=C/C(=O)Nc2ccc(N3CCCCC3)c(S(=O)(=O)Nc3ccccc3Cl)c2)cc(OC)c1OC	0	0
COc1ccc(/C=C/C(=O)/C=C/c2ccc(OC)cc2OC)c(OC)c1	3.2µM	0
COc1ccccc1NC(=O)C1=C(C)Nc2nc(-c3cccs3)nn2C1c1cccnc1 (centres undefined)	16µM	0
O=C(c1ccc(N2C(=O)C3CC=C(Cl)CC3C2=O)cc1)N1CCCCC1 (centres undefined)	0	0
O=C(Nc1ccc(-c2nc3ccccc3[nH]2)cc1)c1ccccc1NS(=O)(=O)c1ccc(F)cc1	15.8µM	0
Cc1ccc(C)c(N2CCN(S(=O)(=O)c3cc(C(=O)Nc4cc(Cl)cc(Cl)c4)ccc3F)CC2)c1	0	0
CCN(CC)C(=O)c1ccc2c(c1)N(Cc1c(F)cccc1Cl)C(=O)c1ccccc1S2	0	0
C/C(=N/NS(=O)(=O)c1ccc(C)cc1)c1cccc(NC(=O)c2cccc(Cl)c2)c1	0	0
Nc1nc(Nc2ccccc2)nc2ccccc12	25µM	?
Cc1cc(C)nc(SCc2cc(=O)c(OC(=O)c3ccc(Br)o3)co2)n1	0	?
C[C@@H]1[C@H](C)CC[C@@]2(C(=O)O)CC[C@]3(C)C(=CC[C@H]4[C@@]5(C)CC[C@@H](O)C(C)(C)[C@@H]5CC[C@@]43C)[C@@H]12	0	0
CCOC(=O)c1c(NC(=O)/C=C/c2ccc(OCC)c(OC)c2)sc2c1CCC2	0	0

Source: PubChem (National Center for Advancing Translational Sciences (NCATS))
